Our source for the growth values is PubChem BioAssay (NCI).

The panel holds about 83,000 compounds, 20% with a hit somewhere; the sample as a whole holds those more often.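 48-hour exposure, single concentration, 96-well plates; percent growth endpoint where 0 means no net growth. Active: below 10.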 Values without a mark were called inactive. Activity calls are given as the source filed them.

What all share (test): NCI-60 one-dose screen, 48 h (100 = growth as untreated, 0 = no growth, -100 = all killed)
The test system of one assay is HCT-15 colon. Particulars: 10 µM unless noted.
The test system of another assay is HT29 colon. Particulars: 10 µM unless noted.
Another assay has as its system SNB-19 CNS. The following applies: 10 µM unless noted.
In a further assay the test system is U251 CNS. Particulars: 10 µM unless noted.
Another assay concerns PC-3 prostate. The following applies: 10 µM unless noted.
The subject of the next assay is SK-MEL-5 melanoma. Particulars: 10 µM unless noted.
For a further assay, the system named is UACC-62 melanoma. Particulars: 10 µM unless noted.
A further assay deals with SK-MEL-28 melanoma. The following applies: 10 µM unless noted.
The subject of the next assay is SK-MEL-2 melanoma. The following applies: 10 µM unless noted.
For the next assay, the system named is EKVX NSCLC. The following applies: 10 µM unless noted.
The subject of a further assay is SN12C renal. The following applies: 10 µM unless noted.
In the next assay the test system is UO-31 renal. Particulars: 10 µM unless noted.
The test system of a further assay is TK-10 renal. Particulars: 10 µM unless noted.
Another assay relates to CAKI-1 renal. The following applies: 10 µM.
The next assay has as its system CCRF-CEM leukemia. The following applies: 10 µM unless noted.
Another assay relates to MOLT-4 leukemia. Particulars: 10 µM unless noted.
The test system of a further assay is LOX IMVI melanoma. Particulars: 10 µM unless noted.
The next assay deals with ACHN renal. Particulars: 10 µM unless noted.
For another assay, the system named is A498 renal. The following applies: 10 µM unless noted.

In the case of `Cc1cc(F)cc(NS(=O)(=O)c2ccc(-c3cnc(C4CC4)o3)cc2)c1`, the growth was 22.4% with HCT-15 colon; 8.59% (active) with HT29 colon; 35.2% with SNB-19 CNS; 22.6% with U251 CNS; 17.4% in the assay with PC-3 prostate; 21.5% in the assay with SK-MEL-5 melanoma. Moreover, the growth with UACC-62 melanoma is 25.6%; with SK-MEL-28 melanoma, 60.4%; in the assay with SK-MEL-2 melanoma, 67%; in the assay on EKVX NSCLC, 34.3%; in the assay on SN12C renal it was 44.8%; in the assay with UO-31 renal, 43.2%. Further, the growth in the assay on TK-10 renal was 53.5%; with CAKI-1 renal, 39.9%; with CCRF-CEM leukemia, 20.8%; in the assay with MOLT-4 leukemia, 26.1%.

On to `O=C(CN1C(=O)CSC1=O)Nc1ccc(C(=O)/C=C/c2cc3ccccc3nc2Cl)cc1`, for which the growth is 79.3% in the assay with HCT-15 colon; 17.4% in the assay on HT29 colon; 83.4% in the assay with SNB-19 CNS; 77.2% with U251 CNS; 34% with SK-MEL-5 melanoma; 74% in the assay on UACC-62 melanoma. The growth with LOX IMVI melanoma is 37.5%; in the assay on SK-MEL-28 melanoma, 95.4%; in the assay on SK-MEL-2 melanoma it was 88.5%; with EKVX NSCLC, 72.1%; in the assay on SN12C renal, 83.8%; in the assay with UO-31 renal, 59.5%. Also, the growth in the assay with TK-10 renal is 92.1%; in the assay on ACHN renal it was 83.5%; with CAKI-1 renal, 63%; in the assay with A498 renal, 94.3%; with CCRF-CEM leukemia, 45.5%; in the assay on MOLT-4 leukemia, 36.4%.

In the case of `COc1ccc(-c2ccnc3c(C#N)c(Nc4ccccc4)nn23)cc1OC`, the growth in the assay on HCT-15 colon was 88.8%; with HT29 colon it was 90%; in the assay with SNB-19 CNS, 95.1%; with U251 CNS it was 87.7%; in the assay on PC-3 prostate, 89.2%; with SK-MEL-5 melanoma, 74.2%. The growth was 85.3% in the assay on UACC-62 melanoma; 90.9% with LOX IMVI melanoma; 90.7% with SK-MEL-28 melanoma; 98.9% in the assay with EKVX NSCLC; 89.8% in the assay on SN12C renal; 67.9% with UO-31 renal. The growth is 65.8% in the assay with TK-10 renal; 86.4% in the assay with ACHN renal; 60.2% with CAKI-1 renal; 93.8% in the assay on CCRF-CEM leukemia; 84.9% with MOLT-4 leukemia.

Turning to `Oc1ccccc1-c1nnc(SCc2ccc(O)c3ncccc23)o1`, the growth in the assay on HCT-15 colon was 16.3%; in the assay with HT29 colon it was 102%; with SNB-19 CNS it was 29.1%; in the assay with U251 CNS, 23.6%; with PC-3 prostate, 19.2%; in the assay with UACC-62 melanoma, 30.2%. Also, the growth in the assay with LOX IMVI melanoma was 39.1%; in the assay on SK-MEL-28 melanoma it was 51.2%; with SK-MEL-2 melanoma it was 34.1%; with EKVX NSCLC, 53.1%; with SN12C renal, 18.5%; in the assay with UO-31 renal it was 14.7%. Moreover, the growth was 43.9% in the assay with TK-10 renal; 25.4% in the assay with ACHN renal; 25.3% in the assay on CAKI-1 renal; 81.7% in the assay on A498 renal; 28.1% with CCRF-CEM leukemia; 36.3% in the assay with MOLT-4 leukemia.

Take `O=C(Nc1cccc(Cl)c1)Nc1nc2ccc([N+](=O)[O-])cc2s1`: the growth is 1.52% (active) in the assay with HCT-15 colon; 4.55% (active) in the assay on HT29 colon; 21.2% in the assay on SNB-19 CNS; 5.89% (active) with U251 CNS; 6.96% (active) in the assay on PC-3 prostate; -75.3% (active) in the assay with SK-MEL-5 melanoma. In addition, the growth with UACC-62 melanoma was -40.2% (active); with SK-MEL-28 melanoma, 0.117% (active); with SK-MEL-2 melanoma, -24.1% (active); with EKVX NSCLC it was 10%; with SN12C renal it was 4.02% (active); in the assay on UO-31 renal, 7.26% (active). Also, the growth in the assay on TK-10 renal was -2.79% (active); with ACHN renal, 5.59% (active); with CAKI-1 renal, 3.38% (active); in the assay with CCRF-CEM leukemia, 9.48% (active); with MOLT-4 leukemia, 2.36% (active).

Regarding `O=C1c2c(c3c4cccnc4[nH]c3c3ccc4ccccc4c23)C(=O)N1CCN1CCNCC1`, the growth was 3.44% (active) in the assay on HCT-15 colon; 57.9% in the assay on HT29 colon; 76.3% with SNB-19 CNS; 56.2% in the assay with U251 CNS; 66.8% in the assay on PC-3 prostate; 91.7% with SK-MEL-5 melanoma. Also, the growth in the assay with UACC-62 melanoma was 79.6%; with SK-MEL-28 melanoma it was 108%; with SK-MEL-2 melanoma it was 113%; in the assay with EKVX NSCLC, 92.4%; with SN12C renal, 76.7%; with UO-31 renal, 58%. In addition, the growth is 136% in the assay on TK-10 renal; 37% in the assay with ACHN renal; 52.2% in the assay on CAKI-1 renal; 70.2% in the assay on A498 renal; 27.2% in the assay on CCRF-CEM leukemia; 8.49% (active) in the assay with MOLT-4 leukemia.

For `N/C(=N\c1nc2ccc([N+](=O)[O-])cc2s1)C(Cl)(Cl)Cl`, the growth was 70.8% in the assay on HCT-15 colon; 30.7% in the assay with HT29 colon; 61.2% in the assay on SNB-19 CNS; 43.9% in the assay on U251 CNS; 49.1% in the assay on PC-3 prostate; 54.7% in the assay with UACC-62 melanoma. For the same molecule, the growth in the assay on LOX IMVI melanoma was 76%; with SK-MEL-28 melanoma it was 72.2%; with SK-MEL-2 melanoma, 120%; with EKVX NSCLC, 52%; with SN12C renal, 79.7%; in the assay with UO-31 renal, 43.8%. For the same molecule, the growth was 78.3% in the assay with TK-10 renal; 9.8% (active) in the assay on ACHN renal; 31.4% in the assay with CAKI-1 renal; 32.6% with A498 renal; 77.4% in the assay with CCRF-CEM leukemia; 77% with MOLT-4 leukemia.

On to `C/C(=C(/c1ccc(O)cc1)c1ccc(OCCN2CCCC2)cc1)c1ccc(Cl)cc1`, for which the growth in the assay with HCT-15 colon was -19.1% (active); in the assay with HT29 colon, -52.3% (active); with SNB-19 CNS, 49.1%; in the assay on U251 CNS, 20.3%; with PC-3 prostate, 46.9%; with SK-MEL-5 melanoma, 54.3%. The growth in the assay on UACC-62 melanoma was -17.7% (active); with LOX IMVI melanoma, -19.2% (active); in the assay on SK-MEL-28 melanoma it was -70% (active); in the assay with EKVX NSCLC, 57.4%; in the assay with SN12C renal it was 66%; in the assay on UO-31 renal, 53.8%. Moreover, the growth with TK-10 renal is 84.5%; with ACHN renal, 33.7%; in the assay on CAKI-1 renal it was 41.9%; with A498 renal it was 56.5%; with CCRF-CEM leukemia, 43.6%.

As to `O=C1Nc2cc(OC(F)(F)F)ccc2Oc2ccc(-c3ccnc(N4CCNCC4)c3)cc21`, the growth in the assay on HCT-15 colon is -51.4% (active); with HT29 colon it was -72.7% (active); in the assay on SNB-19 CNS, 27.2%; with U251 CNS it was -78.6% (active); in the assay with PC-3 prostate it was 13.8%; with UACC-62 melanoma it was -70.7% (active). The growth is -85.8% (active) in the assay with LOX IMVI melanoma; -80.9% (active) in the assay on SK-MEL-28 melanoma; 41.2% in the assay with EKVX NSCLC; -26.9% (active) with SN12C renal; 1.72% (active) with UO-31 renal; 2.57% (active) in the assay on ACHN renal. In addition, the growth in the assay on CAKI-1 renal is -36.1% (active); in the assay with CCRF-CEM leukemia, -6.19% (active); with MOLT-4 leukemia, -0.166% (active).

Take `O=C(Nc1ccc(Cl)cc1)Nc1nc2ccc([N+](=O)[O-])cc2s1`: the growth with HCT-15 colon was -42.7% (active); in the assay with HT29 colon, 1.88% (active); with SNB-19 CNS it was 11.5%; in the assay on U251 CNS it was -11% (active); in the assay with PC-3 prostate, -7.8% (active); with SK-MEL-5 melanoma, -83.7% (active). Also, the growth is -30.2% (active) with UACC-62 melanoma; -12.3% (active) in the assay with SK-MEL-28 melanoma; -40.8% (active) in the assay with SK-MEL-2 melanoma; 4.04% (active) with EKVX NSCLC; -0.314% (active) in the assay on SN12C renal; 3.55% (active) with UO-31 renal. Besides, the growth was -20.5% (active) in the assay on TK-10 renal; 0.28% (active) in the assay with ACHN renal; -16.5% (active) in the assay on CAKI-1 renal; 4.8% (active) in the assay on CCRF-CEM leukemia; -7.74% (active) with MOLT-4 leukemia.

On to `Cc1cc(Cl)cc(NS(=O)(=O)c2ccc(-c3cnc(C4CC4)o3)cc2)c1`, for which the growth is 21.8% with HCT-15 colon; 10.7% in the assay with HT29 colon; 36% with SNB-19 CNS; 23.9% in the assay with U251 CNS; 17.4% in the assay with PC-3 prostate; 32.5% in the assay on SK-MEL-5 melanoma. For the same molecule, the growth in the assay with UACC-62 melanoma was 31.5%; in the assay on SK-MEL-28 melanoma, 55.4%; in the assay on SK-MEL-2 melanoma it was 78.1%; in the assay with EKVX NSCLC, 39.4%; with SN12C renal, 39.6%; in the assay on UO-31 renal it was 43.8%. Moreover, the growth was 83.5% in the assay with TK-10 renal; 46.1% in the assay with ACHN renal; 37.1% in the assay with CAKI-1 renal; 18.6% in the assay with CCRF-CEM leukemia; 25.9% in the assay on MOLT-4 leukemia.

On to `CN(c1ccc(Br)cc1)S(=O)(=O)c1ccc(-c2cnc(C3CC3)o2)cc1`, for which the growth was 17.7% in the assay with HCT-15 colon; 11% with HT29 colon; 37.3% in the assay with SNB-19 CNS; 22.7% in the assay on U251 CNS; 22.4% in the assay on PC-3 prostate; 30% in the assay on SK-MEL-5 melanoma. The growth with UACC-62 melanoma was 28.5%; in the assay with SK-MEL-28 melanoma, 58.1%; with SK-MEL-2 melanoma it was 69.5%; in the assay on EKVX NSCLC, 43.1%; with SN12C renal, 30.2%; in the assay with UO-31 renal, 44.4%. The growth is 87.6% with TK-10 renal; 38.9% in the assay with ACHN renal; 36.9% in the assay on CAKI-1 renal; 18% with CCRF-CEM leukemia; 23.5% in the assay with MOLT-4 leukemia.
